PubChem BioAssay AID1159580 (chemical genetic matrix, 2015)
Several values for one entry are separate records, joined by “and”; a condition that tells them apart may be missing. Identical values can stand only once. About 2,000 (36%) of roughly 5,500 compounds were called active. Inconclusive results (about 18%) are left out. No stated cut-off is given here; in the data, active means normalized growth mostly below about 0.91 (no sharp cut-off); inconclusive means no clear call, values can overlap the other calls; inactive means mostly above about 0.92. The list shows a part of the results.

Experiment: chemical genetic growth profiling, strain panel (AID 1159580);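 further: tested at 20 µM; growth read once vehicle control cultures reached saturation at 30 °C; 1 = growth at the plate median or of vehicle wells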
Conditions: growth OD

Measured: normalized growth

COc1cccc(-c2cc(=O)c3cc(OC)ccc3o2)c1
inactive: S. cerevisiae deletion strains, locus YAL013W, strain DEP1, stronger effect = lower value 0.993 | S. cerevisiae deletion strains, locus YBR229C, strain ROT2, stronger effect = lower value 0.992 | S. cerevisiae deletion strains, locus YDL035C, strain GPR1, stronger effect = lower value 0.98 | S. cerevisiae deletion strains, locus YDL074C, strain BRE1, stronger effect = lower value 0.914 | S. cerevisiae deletion strains, locus YDL101C, strain DUN1, stronger effect = lower value 0.983 | S. cerevisiae deletion strains, locus YDL134C, strain PPH21, stronger effect = lower value 0.95 | S. cerevisiae deletion strains, locus YDL185W, strain tfp1, stronger effect = lower value 1.09 | S. cerevisiae deletion strains, locus YDL192W, strain arf1, stronger effect = lower value 1.04 | S. cerevisiae deletion strains, locus YDR150W, strain NUM1, stronger effect = lower value 1 | S. cerevisiae deletion strains, locus YDR162C, strain NBP2, stronger effect = lower value 0.968 | S. cerevisiae deletion strains, locus YDR318W, strain mcm21, stronger effect = lower value 1.05 | S. cerevisiae deletion strains, locus YDR388W, stronger effect = lower value 1.03 | S. cerevisiae deletion strains, locus YEL061C, strain CIN8, stronger effect = lower value 0.979 | S. cerevisiae deletion strains, locus YER155C, strain BEM2, stronger effect = lower value 1.07 | S. cerevisiae deletion strains, locus YER167W, strain BCK2, stronger effect = lower value 0.993 | S. cerevisiae deletion strains, locus YGL078C, strain dbp3, stronger effect = lower value 1.07 | S. cerevisiae deletion strains, locus YGL086W, strain mad1, stronger effect = lower value 1 | S. cerevisiae deletion strains, locus YGL248W, strain PDE1, stronger effect = lower value 0.944 | S. cerevisiae deletion strains, locus YGR135W, strain pre9, stronger effect = lower value 1.07 | S. cerevisiae deletion strains, locus YGR229C, strain SMI1, stronger effect = lower value 0.858 | S. cerevisiae deletion strains, locus YGR252W, strain gcn5, stronger effect = lower value 0.981 | S. cerevisiae deletion strains, locus YHR030C, strain SLT2, stronger effect = lower value 0.958 and 0.966 | S. cerevisiae deletion strains, locus YHR079C, strain IRE1 (second series), stronger effect = lower value 0.987 | S. cerevisiae deletion strains, locus YHR079C, strain IRE1, stronger effect = lower value 0.967 | S. cerevisiae deletion strains, locus YHR129C, strain ARP1, stronger effect = lower value 0.98 | S. cerevisiae deletion strains, locus YIL066C, strain RNR3, stronger effect = lower value 0.94 | S. cerevisiae deletion strains, locus YIL073C, strain SPO22, stronger effect = lower value 0.945 | S. cerevisiae deletion strains, locus YIL125W, strain kgd1, stronger effect = lower value 1.05 | S. cerevisiae deletion strains, locus YJL095W, strain BCK1, stronger effect = lower value 0.857 and 0.963 | S. cerevisiae deletion strains, locus YJL134W, strain LCB3, stronger effect = lower value 1.01 | S. cerevisiae deletion strains, locus YJL187C, strain SWE1 (second series), stronger effect = lower value 0.954 | S. cerevisiae deletion strains, locus YJR043C, strain POL32, stronger effect = lower value 0.93 | S. cerevisiae deletion strains, locus YJR066W, strain TOR1, stronger effect = lower value 0.916 | S. cerevisiae deletion strains, locus YJR075W, strain HOC1, stronger effect = lower value 0.959 | S. cerevisiae deletion strains, locus YKL068W, stronger effect = lower value 1.02 | S. cerevisiae deletion strains, locus YKL085W, strain MDH1 (second series), stronger effect = lower value 1.03 | S. cerevisiae deletion strains, locus YKL085W, strain MDH1, stronger effect = lower value 1.03 | S. cerevisiae deletion strains, locus YKL190W, strain CNB1, stronger effect = lower value 1.01 | S. cerevisiae deletion strains, locus YKR001C, strain vps1, stronger effect = lower value 0.998 | S. cerevisiae deletion strains, locus YLR039C, strain RIC1, stronger effect = lower value 0.995 | S. cerevisiae deletion strains, locus YLR058C, strain SHM2, stronger effect = lower value 0.968 | S. cerevisiae deletion strains, locus YLR102C, strain apc9, stronger effect = lower value 1.03 | S. cerevisiae deletion strains, locus YLR113W, strain HOG1, stronger effect = lower value 0.983 | S. cerevisiae deletion strains, locus YLR262C, strain YPT6, stronger effect = lower value 1.06 | S. cerevisiae deletion strains, locus YLR268W, strain sec22, stronger effect = lower value 1.07 | S. cerevisiae deletion strains, locus YLR330W, strain CHS5, stronger effect = lower value 0.952 | S. cerevisiae deletion strains, locus YLR342W, strain FKS1 (second series), stronger effect = lower value 0.891 | S. cerevisiae deletion strains, locus YLR418C, strain cdc73, stronger effect = lower value 0.895 | S. cerevisiae deletion strains, locus YML016C, strain PPZ1, stronger effect = lower value 0.987 | S. cerevisiae deletion strains, locus YML032C, strain rad52, stronger effect = lower value 0.934 | S. cerevisiae deletion strains, locus YML124C, strain tub3, stronger effect = lower value 1.04 | S. cerevisiae deletion strains, locus YMR078C, strain ctf18, stronger effect = lower value 1.06 | S. cerevisiae deletion strains, locus YMR223W, strain ubp8, stronger effect = lower value 1.09 | S. cerevisiae deletion strains, locus YMR263W, strain SAP30, stronger effect = lower value 0.935 | S. cerevisiae deletion strains, locus YMR307W, strain GAS1, stronger effect = lower value 0.969 | S. cerevisiae deletion strains, locus YNL067W, strain RPL9B, stronger effect = lower value 0.946 | S. cerevisiae deletion strains, locus YNL128W, strain TEP1, stronger effect = lower value 0.99 | S. cerevisiae deletion strains, locus YNL183C, strain NPR1, stronger effect = lower value 0.96 | S. cerevisiae deletion strains, locus YNL233W, strain BNI4, stronger effect = lower value 0.889 | S. cerevisiae deletion strains, locus YNL250W, strain rad50, stronger effect = lower value 1.05 | S. cerevisiae deletion strains, locus YNL298W, strain CLA4, stronger effect = lower value 0.992 | S. cerevisiae deletion strains, locus YNL322C, strain KRE1, stronger effect = lower value 0.999 | S. cerevisiae deletion strains, locus YNR052C, strain pop2, stronger effect = lower value 1.03 | S. cerevisiae deletion strains, locus YOL006C, strain TOP1, stronger effect = lower value 0.723 | S. cerevisiae deletion strains, locus YOL012C, strain htz1 0.822 | S. cerevisiae deletion strains, locus YOL147C, strain pex11, stronger effect = lower value 0.969 | S. cerevisiae deletion strains, locus YOR061W, strain CKA2, stronger effect = lower value 1 | S. cerevisiae deletion strains, locus YOR069W, strain VPS5, stronger effect = lower value 1 | S. cerevisiae deletion strains, locus YOR231W, strain MKK1, stronger effect = lower value 0.977 | S. cerevisiae deletion strains, locus YPL256C, strain CLN2, stronger effect = lower value 0.982 | S. cerevisiae deletion strains, locus YPR141C, strain kar3, stronger effect = lower value 1.07 | S. cerevisiae deletion strains, locus YPR163C, strain tif3, stronger effect = lower value 1.07 | S. cerevisiae deletion strains, strain wtn01, stronger effect = lower value 1.09 | S. cerevisiae strains, strain wild type, stronger effect = lower value 0.972
active: S. cerevisiae deletion strains, locus YBR021W, strain FUR4, stronger effect = lower value 0.816 | S. cerevisiae deletion strains, locus YCL029C, strain bik1, stronger effect = lower value 1.1 [resistant] | S. cerevisiae deletion strains, locus YDR101C, strain arx1, stronger effect = lower value 1.13 [resistant] | S. cerevisiae deletion strains, locus YDR502C, strain sam2, stronger effect = lower value 1.14 [resistant] | S. cerevisiae deletion strains, locus YHR094C, strain hxt1, stronger effect = lower value 1.18 [resistant] | S. cerevisiae deletion strains, locus YHR200W, strain rpn10, stronger effect = lower value 1.14 [resistant] | S. cerevisiae deletion strains, locus YIR030C, strain dcg1, stronger effect = lower value 1.12 [resistant] | S. cerevisiae deletion strains, locus YJL168C, strain set2, stronger effect = lower value 1.1 [resistant] | S. cerevisiae deletion strains, locus YKL009W, strain mrt4, stronger effect = lower value 0.713 | S. cerevisiae deletion strains, locus YLR371W, strain rom2, stronger effect = lower value 1.11 [resistant] | S. cerevisiae deletion strains, locus YNL271C, strain bni1, stronger effect = lower value 1.17 [resistant] | S. cerevisiae deletion strains, locus YNL307C, strain MCK1, stronger effect = lower value 1.14 [resistant] | S. cerevisiae deletion strains, locus YOR136W, strain idh2, stronger effect = lower value 1.18 [resistant] | S. cerevisiae deletion strains, locus YOR184W, strain ser1, stronger effect = lower value 1.14 [resistant] | S. cerevisiae deletion strains, locus YOR316C, strain cot1, stronger effect = lower value 1.12 [resistant] | S. cerevisiae deletion strains, locus YPR119W, strain clb2, stronger effect = lower value 1.11 [resistant] | S. cerevisiae deletion strains, locus YPR167C, strain met16, stronger effect = lower value 1.08 [resistant]
